Measured values from PubChem BioAssay (NCATS).
Values without a mark were called inactive. Inconclusive results are not listed. Active and inactive are the calls of the source. Unless noted, calls come from the whole dose curve; as a rule, active = well fitted curve in either direction with a large enough effect (not every such curve was filed as active); inconclusive = small, poorly fitted or top-dose-only effect, or another doubt; inactive = flat fitted curve, though single readings scatter.

Columns and labels:
[1] = target: Lysosomal acid glucosylceramidase (Homo sapiens) (UniProt P04062); assay: Glucocerebrosidase-p2 (AID 348; in the data active = potency below about 10 µM; note: potency is the fitted concentration of half-maximal effect); conditions: purified GBA, blue fluorogenic substrate, 40 min
Lysosomal acid glucosylceramidase (Homo sapiens), sequence (P04062 whole entry, looked up): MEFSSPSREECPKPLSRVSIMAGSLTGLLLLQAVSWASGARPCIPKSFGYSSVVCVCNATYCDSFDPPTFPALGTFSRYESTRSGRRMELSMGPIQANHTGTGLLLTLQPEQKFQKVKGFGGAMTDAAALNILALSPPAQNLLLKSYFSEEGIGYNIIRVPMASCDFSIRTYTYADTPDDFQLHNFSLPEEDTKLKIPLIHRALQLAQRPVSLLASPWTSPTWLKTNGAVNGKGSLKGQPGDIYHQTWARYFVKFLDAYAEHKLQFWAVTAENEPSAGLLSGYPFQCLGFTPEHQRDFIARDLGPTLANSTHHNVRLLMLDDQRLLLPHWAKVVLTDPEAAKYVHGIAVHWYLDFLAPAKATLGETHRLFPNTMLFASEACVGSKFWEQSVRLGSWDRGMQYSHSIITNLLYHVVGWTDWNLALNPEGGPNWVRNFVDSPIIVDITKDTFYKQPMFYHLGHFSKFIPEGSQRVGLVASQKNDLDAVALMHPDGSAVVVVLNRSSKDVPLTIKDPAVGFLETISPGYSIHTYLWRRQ
In short: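 Compounds titrated from 0.6 nM upwards against 0.2 nM enzyme in pH 5.9 citric acid/KH2PO4, taurocholate, tween-20; blue fluorogenic substrate 80 uM, 40 min room temperature, stopped and read Ex 365/Em 440 for AC50.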

[2] = AP1 Signaling Pathway (AID 357); conditions: ME-180 AP-1-bla reporter, EGF-induced, beta-lactamase ratio, 5 h; at 7.69 µM (top of the series) unless noted;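 note: ME-180 reporter cells stimulated with EGF at its EC50 level; % is set by controls: 0 for no effect and ±100 for the full control effect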
In short: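 Cells are seeded overnight, exposed to compound titrations and an EC50 level of EGF for 5 hours at 37 °C, then loaded with CCF4 dye for 2.5 hours. Beta-lactamase activity under the AP-1 element is read as a blue/green ratio.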

[3] = target: Cytochrome P450 1A2 (Homo sapiens) (UniProt P05177); assay: p450-cyp1a2 (AID 410; calls by dose curve; note: potency is the fitted concentration of half-maximal effect;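 for activity change, negative = inhibition: -100% = full effect of reference inhibitor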); conditions: recombinant CYP1A2, luciferin-ME demethylation, luminescence; series mostly up to 11.4 µM
Cytochrome P450 1A2 (Homo sapiens), sequence (P05177 whole entry, looked up): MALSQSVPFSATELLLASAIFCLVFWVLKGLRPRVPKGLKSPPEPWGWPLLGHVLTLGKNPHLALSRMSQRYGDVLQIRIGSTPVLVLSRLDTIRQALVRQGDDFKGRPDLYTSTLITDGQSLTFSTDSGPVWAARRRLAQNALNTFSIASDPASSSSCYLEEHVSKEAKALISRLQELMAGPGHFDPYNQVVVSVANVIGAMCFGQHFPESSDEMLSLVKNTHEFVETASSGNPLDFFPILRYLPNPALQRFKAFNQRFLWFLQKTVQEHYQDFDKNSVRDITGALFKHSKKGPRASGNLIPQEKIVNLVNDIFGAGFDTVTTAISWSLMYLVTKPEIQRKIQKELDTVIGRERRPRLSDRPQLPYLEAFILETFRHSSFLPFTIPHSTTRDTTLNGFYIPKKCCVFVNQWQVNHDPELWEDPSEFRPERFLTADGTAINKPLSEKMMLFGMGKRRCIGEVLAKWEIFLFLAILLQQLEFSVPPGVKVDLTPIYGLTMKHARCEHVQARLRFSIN
In short: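 Human CYP1A2 (20nM) demethylated Luciferin-ME at its Km (100uM) in 100mM KPO4. After 10 min compound preincubation, NADPH regeneration ran the reaction 60 min at room temperature. Luciferin was read by luminescence, normalized to 57 uM furafylline.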

[4] = NFAT Signaling Pathway (AID 444); conditions: Jurkat NFAT-bla M1, carbachol, beta-lactamase ratio, 5 h; at 7.69 µM (top of the series) unless noted;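 note: carbachol stimulus at about its EC50 of 1 µM final; % is set by controls: 0 for no effect and ±100 for the full control effect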
In short: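 Read-out: CCF4 FRET ratio (460 nm/530 nm) after 1 h RT dye loading, used for %activity and AC50 from titration series. Cells: Jurkat NFAT-β-lactamase/M1 line, treated with compound plus 1 uM carbachol for 5 h, 37 °C.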

[5] = Stat Signaling Pathway (AID 446); conditions: ME-180 SIE beta-lactamase reporter, IL-6 stimulated, 5 h; at 7.69 µM (top of the series) unless noted;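 note: ME-180 cervical cancer cells given 40 pM IL-6 alongside compound; SIE-controlled beta-lactamase reporter measured as 460/530 nm FRET emission ratio; % is set by controls: 0 for no effect and ±100 for the full control effect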
In short: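 Screening format detects activators and inhibitors alike: ME-180 SIE-bla cells stimulated at 40 pM IL-6 for 5 hrs with compound, then dual-emission beta-lactamase read at 405 nm excitation.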

[6] = target: Glucocorticoid receptor (Homo sapiens) (UniProt P04150); assay: GR-GFP Redistribution (AID 450;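 active = compounds whose dose series gives a full or clear partial fitted curve of increased nuclear translocation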; note: potency is the fitted concentration of half-maximal effect); conditions: U2OS GR-GFP nuclear translocation, laser cytometry, 2 h
Glucocorticoid receptor (Homo sapiens), sequence (P04150 whole entry, looked up, the tested form may be a part): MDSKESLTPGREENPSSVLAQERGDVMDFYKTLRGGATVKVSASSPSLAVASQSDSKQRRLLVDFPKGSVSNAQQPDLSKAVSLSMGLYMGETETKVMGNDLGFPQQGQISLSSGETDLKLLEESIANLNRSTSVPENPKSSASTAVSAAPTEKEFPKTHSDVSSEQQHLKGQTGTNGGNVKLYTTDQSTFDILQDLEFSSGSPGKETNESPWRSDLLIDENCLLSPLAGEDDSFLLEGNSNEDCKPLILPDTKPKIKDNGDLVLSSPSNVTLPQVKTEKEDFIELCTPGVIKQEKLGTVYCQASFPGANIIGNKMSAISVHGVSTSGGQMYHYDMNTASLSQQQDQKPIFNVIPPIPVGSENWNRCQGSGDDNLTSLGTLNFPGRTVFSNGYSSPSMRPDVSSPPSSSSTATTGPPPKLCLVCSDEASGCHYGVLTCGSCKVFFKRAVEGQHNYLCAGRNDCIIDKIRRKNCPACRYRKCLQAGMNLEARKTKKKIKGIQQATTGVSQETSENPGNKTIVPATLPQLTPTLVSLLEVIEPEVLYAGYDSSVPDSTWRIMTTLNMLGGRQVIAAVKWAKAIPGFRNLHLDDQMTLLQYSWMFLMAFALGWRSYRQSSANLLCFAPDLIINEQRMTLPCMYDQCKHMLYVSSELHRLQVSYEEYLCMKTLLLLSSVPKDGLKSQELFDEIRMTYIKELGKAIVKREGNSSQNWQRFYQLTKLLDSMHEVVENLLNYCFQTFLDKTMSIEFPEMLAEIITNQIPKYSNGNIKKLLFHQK

[7] = target: Glucocorticoid receptor (Homo sapiens) (UniProt P04150); assay: GR-EFC Redistribution (AID 451; calls by dose curve; note: potency is the fitted concentration of half-maximal effect); conditions: CHO-K1 GR-EFC translocation, beta-gal luminescence, 2 h
In short: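 Translocation of GR-ED fusion to nuclear EA restores b-gal, read by luminescence after 1 h room-temperature detection. Engineered CHO-K1 biosensor cells, 1,000/well, exposed 2 h at 37 C to titrations up to 46 uM final.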

[8] = target: Mitogen-activated protein kinase 10 (Mus musculus) (UniProt Q61831); assay: JNK3 AlphaScreen Assay (AID 530); conditions: JNK3 lysate, c-Jun phosphorylation; series mostly up to 11.4 µM;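 note: kinase came from lysate of stimulated human HepG2 cells; signal reports phosphorylation of biotinylated GST-cJun 1-79 at Ser73 with 10 µM ATP; % is set by controls: 0 for no effect and ±100 for the full control effect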
In short: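 Room-temperature AlphaScreen kinase assay; pre-activated HepG2 lysate as JNK3 source, biotin-GST-cJun(1-79) substrate, 10 uM ATP, compound 15 min preincubation.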

[9] = target: 3',5'-cyclic-AMP phosphodiesterase 4B (Homo sapiens) (UniProt Q07343); assay: qHTS Assay for Inhibitors of PDE-IV (AID 607; active = well fitted activation curve with a large enough effect in the main read-out, with a control signal flat, not every such curve was filed as active; note: % of control where 0% means no effect); conditions: HEK293 ACTOne CNG channel cells, membrane potential fluorescence; series mostly up to 22.9 µM
3',5'-cyclic-AMP phosphodiesterase 4B (Homo sapiens), sequence (Q07343 whole entry, looked up): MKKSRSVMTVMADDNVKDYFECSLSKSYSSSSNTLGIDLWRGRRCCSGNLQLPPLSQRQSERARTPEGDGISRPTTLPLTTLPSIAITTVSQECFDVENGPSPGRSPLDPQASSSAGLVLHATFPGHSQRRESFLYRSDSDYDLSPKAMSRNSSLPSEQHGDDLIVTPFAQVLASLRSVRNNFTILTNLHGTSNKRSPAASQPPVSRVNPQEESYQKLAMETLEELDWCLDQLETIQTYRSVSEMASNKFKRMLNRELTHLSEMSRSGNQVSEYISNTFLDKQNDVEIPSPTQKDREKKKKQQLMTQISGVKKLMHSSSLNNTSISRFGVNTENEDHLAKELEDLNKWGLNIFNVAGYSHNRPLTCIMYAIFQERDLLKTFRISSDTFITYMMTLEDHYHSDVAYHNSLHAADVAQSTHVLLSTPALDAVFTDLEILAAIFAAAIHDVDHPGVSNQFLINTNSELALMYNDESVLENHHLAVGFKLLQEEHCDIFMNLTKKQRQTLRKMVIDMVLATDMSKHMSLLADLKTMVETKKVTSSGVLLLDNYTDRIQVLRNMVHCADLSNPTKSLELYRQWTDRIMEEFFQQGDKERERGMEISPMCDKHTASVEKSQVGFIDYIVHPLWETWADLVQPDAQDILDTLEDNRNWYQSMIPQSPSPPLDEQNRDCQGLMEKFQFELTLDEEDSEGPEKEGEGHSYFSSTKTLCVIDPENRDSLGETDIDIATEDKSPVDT
In short: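 The readout is membrane depolarisation from a cAMP-sensing CNG channel, detected with a potential dye at ex 535/em 590. Cells were HEK293-derived (endogenous PDE-IV) at 1000 cells/well, titrated up to 22.9 uM final.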

[10] = target: Cytochrome P450 2D6 (Homo sapiens) (UniProt P10635); assay: qHTS Assay for Inhibitors and Substrates of Cytochrome P450 2D6 (AID 891; active = well fitted curve in the direction sought with a large enough effect; an effect the other way counts as inactive or inconclusive; note: nearly all actives have a fitted effect of over 60% in size; note: potency is the fitted concentration of half-maximal effect); conditions: recombinant CYP2D6, luciferin-ME EGE luminescence; series mostly up to 11.4 µM
Cytochrome P450 2D6 (Homo sapiens), sequence (P10635 whole entry, looked up): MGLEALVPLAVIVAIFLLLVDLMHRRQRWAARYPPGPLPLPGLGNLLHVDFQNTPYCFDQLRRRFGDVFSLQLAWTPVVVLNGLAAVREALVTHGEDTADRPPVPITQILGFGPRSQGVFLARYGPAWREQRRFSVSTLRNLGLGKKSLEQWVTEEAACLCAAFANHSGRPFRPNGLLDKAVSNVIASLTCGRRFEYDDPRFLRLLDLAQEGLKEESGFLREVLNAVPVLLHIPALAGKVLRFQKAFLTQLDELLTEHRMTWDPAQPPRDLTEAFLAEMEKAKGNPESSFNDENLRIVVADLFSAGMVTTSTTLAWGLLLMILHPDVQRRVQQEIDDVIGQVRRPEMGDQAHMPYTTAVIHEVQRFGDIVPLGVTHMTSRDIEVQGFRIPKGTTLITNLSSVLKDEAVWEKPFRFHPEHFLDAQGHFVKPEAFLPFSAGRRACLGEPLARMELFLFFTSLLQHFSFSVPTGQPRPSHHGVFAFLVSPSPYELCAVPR
In short: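 Human CYP2D6 (5 nM) with 30 uM Luciferin-ME EGE (at Km) in 100 mM KPO4, compound preincubated 10 min, then NADPH regeneration system for 60 min at room temperature. Luciferin read by luminescence; normalized to 1.43 uM quinidine.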

[11] = target: Cytochrome P450 3A4 (Homo sapiens) (UniProt P08684); assay: qHTS Assay for Activators of Cytochrome P450 3A4 (AID 885; active = well fitted curve in the direction sought with a large enough effect; an effect the other way counts as inactive or inconclusive; note: nearly all actives have a fitted effect of over 65% in size); conditions: recombinant CYP3A4, Luciferin-PPXE luminescence, 60 min; series mostly up to 11.4 µM
Cytochrome P450 3A4 (Homo sapiens), sequence (P08684 whole entry, looked up): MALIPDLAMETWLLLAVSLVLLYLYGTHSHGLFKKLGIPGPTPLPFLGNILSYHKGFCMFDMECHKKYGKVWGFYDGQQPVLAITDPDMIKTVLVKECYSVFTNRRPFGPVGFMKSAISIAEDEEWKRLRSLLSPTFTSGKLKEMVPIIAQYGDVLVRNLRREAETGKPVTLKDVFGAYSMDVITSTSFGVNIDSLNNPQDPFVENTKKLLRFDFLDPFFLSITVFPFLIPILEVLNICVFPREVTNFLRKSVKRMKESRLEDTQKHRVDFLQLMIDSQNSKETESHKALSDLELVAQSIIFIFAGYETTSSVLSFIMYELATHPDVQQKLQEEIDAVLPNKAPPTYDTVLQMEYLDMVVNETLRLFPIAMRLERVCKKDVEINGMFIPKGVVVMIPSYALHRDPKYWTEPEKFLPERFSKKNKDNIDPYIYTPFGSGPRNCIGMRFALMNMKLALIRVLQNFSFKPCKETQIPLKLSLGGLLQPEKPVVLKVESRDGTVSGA
In short: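 Steps: enzyme/substrate mix dispensed; compound added, 10 min RT; NADPH regeneration solution added, 60 min RT; luciferin detection buffer stops reaction; 20 min later luminescence measured.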

[12] = qHTS Assay for Identification of Small Molecule Agonists for Hypoxia Response Element Signaling Pathway (AID 914; active = well fitted activation curve with a large enough effect in the signal ratio, with a control signal flat, not every such curve was filed as active; the % refers to the signal ratio; note: % of control where 0% means no effect); conditions: ME-180 (cervical carcinoma) HRE-bla reporter, beta-lactamase ratio, CoCl2, 17 h; activation: hits give high values
In short: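 Compounds in a titration series were added to ME-180 reporter cells alongside an EC50 level of CoCl2. After 17 hours, beta-lactamase activity was read as the 460nm/530nm emission ratio of CCF4, giving AC50 values.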

[13] = target: Cytochrome P450 2C19 (Homo sapiens) (UniProt P33261); assay: qHTS Assay for Inhibitors and Substrates of Cytochrome P450 2C19 (AID 899; active = well fitted curve in the direction sought with a large enough effect; an effect the other way counts as inactive or inconclusive; note: potency is the fitted concentration of half-maximal effect; nearly all actives have a fitted effect of over 60% in size); conditions: recombinant CYP2C19, luciferin-H EGE luminescence; series mostly up to 11.4 µM
Cytochrome P450 2C19 (Homo sapiens), sequence (P33261 whole entry, looked up): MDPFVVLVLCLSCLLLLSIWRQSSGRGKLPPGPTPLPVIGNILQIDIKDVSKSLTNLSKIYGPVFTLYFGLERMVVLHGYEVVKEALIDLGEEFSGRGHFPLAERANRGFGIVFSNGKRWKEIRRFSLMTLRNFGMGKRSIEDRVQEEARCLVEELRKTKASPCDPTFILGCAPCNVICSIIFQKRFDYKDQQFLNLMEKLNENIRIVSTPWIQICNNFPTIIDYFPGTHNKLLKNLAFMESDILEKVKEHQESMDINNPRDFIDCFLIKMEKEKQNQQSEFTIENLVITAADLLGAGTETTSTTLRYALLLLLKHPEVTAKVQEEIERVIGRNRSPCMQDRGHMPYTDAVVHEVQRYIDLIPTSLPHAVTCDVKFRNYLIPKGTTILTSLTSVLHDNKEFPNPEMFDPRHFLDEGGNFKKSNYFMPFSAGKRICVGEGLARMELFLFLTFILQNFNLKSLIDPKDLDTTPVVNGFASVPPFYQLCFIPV
In short: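 Luminescence readout of luciferin formed from 10uM Luciferin-H EGE (KM level) by 5 nM CYP2C19 in 50mM KPO4. 60 min NADPH-driven reaction at 37C after 10 min compound preincubation; data scaled to 57uM ketoconazole inhibition.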

SMILES	Potency [1]	activity change, negative = inhibition [2]	Potency [3]	activity change, negative = inhibition [4]	activity, negative = inhibition [5]	Potency [6]	Potency [7]	Potency [8]	Potency [9]	Potency [10]	activity change, negative = inhibition [3]	Potency [11]	activation [12]	Potency [13]
c1ccc(C(CCN2CC3CCC(CC3)C2)c2ccccc2)cc1	> 11.4 µM	2.88%	inactive	-81.8% (active)	0.0517%	> 46 µM	> 9.22 µM	inactive	inactive	0.794 µM (active)	–	–	–	–
O=C1NC(=O)[C@@](Cc2ccccc2)(c2cccnc2)N1	> 11.4 µM	-12.7%	–	9.84%	-7.87%	> 46 µM	> 9.22 µM	inactive	inactive	–	-17.1% [at 2.29 µM]	inactive	5.55%	–
CN=C(N)/N=C(\N)Nc1cc2ccccc2c2ccccc12	> 11.4 µM	-3.61%	0.251 µM (active)	27.5%	12.7%	> 46 µM	> 9.22 µM	inactive	inactive	1.58 µM (active)	–	–	–	–
COc1cc2nncc(SCc3ccc(Cl)c(Cl)c3)c2cc1OC	> 11.4 µM	0.364%	0.794 µM (active)	1.06%	-13.6%	> 46 µM	> 9.22 µM	inactive	inactive	–	–	inactive	–	2.51 µM (active)
Oc1ccc2ccccc2c1CN(Cc1c(O)ccc2ccccc12)C1CCCCC1	> 11.4 µM	3.63%	0.631 µM (active)	-9.52%	-14.2%	> 46 µM	> 9.22 µM	inactive	inactive	0.631 µM (active)	–	–	–	–
CC[C@H]1CN(C)[C@H]2Cc3c([nH]c4ccccc34)C(=O)C[C@H]1[C@H]2C(=O)OC	> 11.4 µM	-2.14%	inactive	11.7%	8.84%	> 46 µM	> 9.22 µM	inactive	inactive	inactive	–	–	–	–
O=S(=O)(O)c1ccc(N=Nc2ccccc2)cc1	> 11.4 µM	-9.23%	inactive	7.04%	0.896%	> 46 µM	> 9.22 µM	inactive	inactive	inactive	–	–	–	–
c1ccc2sc(SCCSc3nc4ccccc4s3)nc2c1	> 11.4 µM	8.08%	0.794 µM (active)	-22.4%	2.32%	> 46 µM	> 9.22 µM	inactive	inactive	inactive	–	–	–	–
CC[C@H](C(=O)c1cccs1)C(O)(C(F)(F)F)C(F)(F)F	> 11.4 µM	-7.57%	–	20.8%	-6.19%	> 46 µM	> 9.22 µM	inactive	inactive	3.16 µM (active)	-17.5% [at 2.29 µM]	–	–	–
COCCn1c(=O)c(-c2cc(F)cc(F)c2)nc2cnc(Oc3ccccc3)nc21	> 11.4 µM	0.911%	5.01 µM (active)	-3.81%	0.0611%	> 9.22 µM	> 46 µM	inactive	inactive	–	–	inactive	20.9%	–
O=C(O)[C@@H]1[C@@H](C(=O)O)[C@]23C[C@@]2(C(=O)O)[C@]2(C(=O)O)CCC3=C3CCCC312	> 11.4 µM	10.3%	2.51 µM (active)	0.691%	-2.48%	> 46 µM	> 9.22 µM	inactive	inactive	inactive	–	–	–	–
COc1ccc(-c2cc([C@H](O)[C@@H]3CCCCN3)c3ccccc3n2)cc1	> 11.4 µM	27.7%	–	23.2%	2.85%	> 46 µM	> 9.22 µM	inactive	inactive	3.16 µM (active)	-11% [at 2.29 µM]	–	–	3.98 µM (active)
S=C1SCN(C2CCCCCCCCCCC2)CN1C1CCCCCCCCCCC1	> 11.4 µM	-6.27%	–	6.16%	-6.56%	> 46 µM	> 9.22 µM	inactive	inactive	–	-14.7% [at 2.29 µM]	inactive	24.8%	3.98 µM (active)
Clc1ccc2c(N3CCC(CCC4CCN(c5ncnc6cc(Cl)ccc56)CC4)CC3)ncnc2c1	> 11.4 µM	0.285%	3.16 µM (active)	0.959%	0.136%	> 46 µM	> 9.22 µM	inactive	inactive	0.794 µM (active)	–	–	–	–
